This is an account of results in PubChem BioAssay (NCI).

Compounds without any hit were thinned out: in the full panel of roughly 83,000, 20% have a hit.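 The test compound was applied at a single concentration to cells in 96-well plates for 48 hours, and percent growth was recorded.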 Unmarked numbers belong to inactive results. Activity calls are given as the source filed them. Rule for the calls: active = growth percent below 10; inactive = the rest.

Common to all, as to assay: NCI-60 one-dose screen, 48 h (100 = growth as untreated, 0 = no growth, -100 = all killed)
Holding throughout (settings): 10 µM unless noted

The test system of experiment [1] is SK-MEL-2 melanoma.
Experiment [2] has as its system EKVX NSCLC.
The test system of experiment [3] is SN12C renal.
Experiment [4] has as its system UO-31 renal.
Experiment [5] has as its system TK-10 renal.
Experiment [6] concerns ACHN renal.
Experiment [7] has as its system CAKI-1 renal.
For experiment [8], the system named is A498 renal.
Experiment [9] deals with CCRF-CEM leukemia.
In experiment [10] the test system is MOLT-4 leukemia.

With `Fc1ccc(-c2cn3c(-c4c[nH]c5ccc(Br)cc45)csc3n2)cc1`, the growth in experiment [1] was 90.5%; in experiment [2] it was 64.9%; in experiment [3], 52.4%; in experiment [4], 47.8%; in experiment [5], 80.3%; in experiment [6], 49%. The growth in [7] was 38.3%; in experiment [8], 91.3%; in [9], 70.3%; in experiment [10], 63.9%.
As to `CC(C)(C)Nc1nc2c(OCCc3ccccc3)cccn2c1-c1cccc(Oc2ccccc2)c1`, the growth in [1] is -26.2% (active); in experiment [2], 13.5%; in [3] it was 12.3%; in [4], 5.5% (active); in experiment [5], 21.8%; in [6], 7.39% (active). The growth in experiment [7] was 8.12% (active); in experiment [8], 16.2%; in experiment [9] it was 15%; in [10], 5.42% (active).
For the compound `C#CCOc1ccccc1C(OC(=O)c1ccccc1)C(=O)NC(C)(C)C(C)(C)C` (stereo not given), the growth in experiment [1] is 90.6%; in experiment [2], 75.3%; in experiment [3], 95.7%; in [4], 62.7%; in [5] it was 101%; in [6] it was 97.2%. Further, the growth in [7] was 63.5%; in experiment [8] it was 120%; in experiment [9], 79.5%; in experiment [10], 40.6%.
For `CC(=O)OCCCCN1C=C/C(=C\C(=O)n2ccc3ccccc32)c2ccccc21`, the growth in experiment [1] was 113%; in experiment [2], 75%; in [3], 108%; in experiment [4] it was 71.6%; in experiment [5] it was 147%; in experiment [6], 94.8%. Further, the growth is 79.8% in [7], 121% in [8], 102% in [9] and 98% in experiment [10].
With `NC1C2CCC1CN(c1cnc(C(=O)Nc3cc(F)cc4cccnc34)cn1)C2` (stereo not given), the growth in [1] was 101%; in experiment [2], 71.2%; in experiment [3], 56.1%; in [4], 34.9%; in [5], 91.2%; in experiment [6], 28.3%. Besides, the growth in [7] was 38.5%; in experiment [8] it was 72.8%; in experiment [9], 25%; in [10], 16.3%.
Take `Cc1ccc2c(n1)C(=O)C(Cl)=C(Nc1ccc(C(C)C)cc1)C2=O`: the growth in [1] is 71.2%; in experiment [2], -0.749% (active); in [3] it was 46.4%; in experiment [4], -65.3% (active); in experiment [5] it was 145%; in [6] it was -77.2% (active). For the same compound, the growth was 77.3% in [7], 133% in experiment [8], 3.85% (active) in [9] and 4.3% (active) in experiment [10].
`Cc1ccc2c(n1)C(=O)C(Cl)=C(Nc1ccc(C#N)cc1)C2=O`: the growth in experiment [1] is 104%; in experiment [2], 93%; in experiment [3], 98%; in [4], 16.2%; in [5], 104%; in experiment [6], -58.5% (active). Besides, the growth in experiment [7] was 76.5%; in [8], 61.6%; in experiment [9], 3.83% (active); in [10], 7.64% (active).
For the compound `CC(Nc1ncnc2ccc(-c3cnc(N)nc3)cc12)c1ccccc1` (stereo not given), the growth was 60.8% in experiment [1]; 13.5% in experiment [2]; 22.1% in experiment [3]; 9.12% (active) in experiment [4]; -8.21% (active) in experiment [5]; 16.9% in [6]. For the same compound, the growth in [7] is 16.7%; in [8], 11.5%; in experiment [9], 36.4%; in experiment [10], 30.3%.
With `Cc1cccc(N2CCN(C3=C(Cl)C(=O)c4ncccc4C3=O)CC2)c1`, the growth in experiment [1] was 99.9%; in experiment [2], 104%; in experiment [3], 75.1%; in experiment [4], 18.3%; in [5] it was 117%; in experiment [6] it was -32.9% (active). Besides, the growth is 52% in experiment [7], 103% in experiment [8], 4.71% (active) in [9] and 9.85% (active) in experiment [10].
Consider `CCOC(=O)C1=C(C)NC(C)=C(C(=O)OC(C)C)C1c1cccc(C#N)c1` (stereo not given), for which the growth is 106% in experiment [1]; 90.7% in experiment [2]; 97.8% in experiment [3]; 93.3% in experiment [4]; 106% in [5]; 96.7% in experiment [6]. Further, the growth in experiment [7] is 84.7%; in experiment [8], 83.9%; in experiment [9], 103%; in experiment [10], 88.8%.
With `O=C1[C@@H]2Cc3c([nH]c4ccccc34)[C@@H](c3ccc(Cl)cc3)N2C(=O)CN1C1CCN(Cc2c(F)cccc2F)CC1`, the growth in experiment [1] was 67.6%; in experiment [2], 40.1%; in experiment [3] it was 38.5%; in experiment [4], 24.2%; in experiment [5], 52.5%; in experiment [6] it was 28%. Besides, the growth in experiment [7] is 24.6%; in [8], 60%; in experiment [9], 19.8%; in experiment [10], 8.27% (active).
With `C=C(C)[C@@H]1CC[C@]2(C(=O)NC3CCCCC3)CC[C@]3(C)[C@H](CC[C@@H]4[C@@]5(C)CC[C@H](N)C(C)(C)[C@@H]5CC[C@]43C)[C@@H]12`, the growth is 105% in experiment [1]; 90.7% in experiment [2]; 102% in [3]; 80.4% in experiment [4]; 124% in experiment [5]; 104% in experiment [6]. Moreover, the growth is 65.4% in [7], 118% in [8], 79.4% in experiment [9] and 64.5% in [10].
Regarding `O=C(CSc1nc2ccccc2c(=O)n1CCc1ccccc1)Nc1ccc(S(=O)(=O)Nc2ccc(Cl)nn2)cc1`, the growth in experiment [1] was 111%; in experiment [2], 86.9%; in experiment [3], 94.9%; in [4], 65.1%; in experiment [5], 149%; in experiment [6] it was 90.6%. Moreover, the growth in experiment [7] was 75.1%; in experiment [8] it was 107%; in experiment [9], 99.2%; in experiment [10] it was 99.8%.
With `O=C1c2ccccc2C23C(=C(c4cncnc4)c4ccccc42)CCCN13` (stereo not given), the growth in experiment [1] was 106%; in experiment [2], 100%; in [3] it was 96.4%; in experiment [4], 85.6%; in experiment [5] it was 97%; in experiment [6] it was 99.2%. The growth in [7] was 78.5%; in [8] it was 96.4%; in [9], 102%; in experiment [10], 107%.
On to `NS(=O)(=O)c1nnc(/N=C/c2c(O)[nH]c3ccccc23)s1`, for which the growth in experiment [1] is 114%; in [2] it was 84.2%; in [3] it was 101%; in [4], 72.5%; in experiment [5], 142%; in [6] it was 93.7%. Moreover, the growth in experiment [7] is 86.5%; in experiment [8], 107%; in [9] it was 106%; in [10], 126%.
Take `N#Cc1c(-c2cccs2)cc(-c2cnccn2)nc1SCC(=O)N/N=C/c1ccc(Cl)cc1`: the growth was 121% in experiment [1]; 93.5% in [2]; 104% in [3]; 92.6% in experiment [4]; 130% in experiment [5]; 102% in [6]. Besides, the growth in [7] is 90.8%; in experiment [8], 87.1%; in experiment [9], 87.6%; in [10] it was 102%.
For `O=[N+]([O-])c1ccc(NC(=S)NNC(=S)Nc2ccc(F)cc2)cc1`, the growth in experiment [1] is 105%; in [2], 94.8%; in [3], 90.7%; in experiment [4], 70.2%; in [5], 103%; in experiment [6], 78.9%. The growth in [7] is 68.7%; in experiment [8] it was 81.4%; in experiment [9] it was 103%; in [10], 80.8%.
Regarding `COc1ccc(C2CC(c3cccc(OCCCCOc4cccc(C5=NOC(c6ccc(OC)cc6)C5)c4)c3)=NO2)cc1` (stereo not given), the growth in experiment [1] was 103%; in experiment [2] it was 102%; in experiment [3], 95.3%; in [4], 79%; in experiment [5], 104%; in [6], 104%. Besides, the growth in experiment [7] was 89%; in [8], 111%; in [9], 72.8%; in [10], 92.2%.
As for `CC1CC(=O)C2=C(C1)Nc1ccc(Br)cc1CC2c1c[nH]c2ccc(Br)cc12` (stereo not given), the growth in experiment [1] was 37.3%; in experiment [2], 41.2%; in [3], 53.6%; in experiment [4] it was 50.9%; in experiment [5], 79.4%; in experiment [6], 48.6%. The growth is 38.1% in experiment [7], 19.7% in [8], 29.7% in experiment [9] and 35.8% in experiment [10].
For `CC(=C(c1ccc(OCCN2CCCC2)cc1)c1ccc(OCCN2CCCC2)cc1)c1ccc(Cl)cc1`, the growth was -2.54% (active) in experiment [1]; 37.3% in [2]; 47.9% in experiment [3]; -74% (active) in [4]; 78.6% in experiment [5]; -72.5% (active) in experiment [6]. For the same compound, the growth in experiment [7] was 26.8%; in [8] it was 86.5%; in experiment [9], -48.6% (active); in [10], -43% (active).
In the case of `C/C(=N\NC(N)=S)c1nnn(-c2ccc([N+](=O)[O-])cc2)c1C`, the growth in experiment [1] is 110%; in experiment [2], 62.4%; in experiment [3], 94.5%; in experiment [4] it was 70.5%; in experiment [5], 98.7%; in experiment [6] it was 97%. Also, the growth in experiment [7] is 90.8%; in experiment [8], 94%; in experiment [9], 101%; in [10], 105%.
Consider `CCNC(=O)Oc1ccc(/C(=C(/C)c2ccc(OC)cc2)c2ccc(OCCN3CCCCCC3)cc2)cc1`, for which the growth in [1] was 83.4%; in experiment [2], 69.7%; in experiment [3], 59.4%; in experiment [4] it was 0.828% (active); in experiment [5], 116%; in experiment [6], 61.3%. For the same compound, the growth in [7] is 14.5%; in experiment [8] it was 54.8%; in [9] it was 36.8%; in [10], 17.2%.
As to `O=C(/C=C/c1ccc(F)cc1)Nc1cccc2cccnc12`, the growth in experiment [1] was 107%; in [2] it was 91.4%; in experiment [3] it was 101%; in experiment [4], 84.1%; in [5] it was 147%; in [6], 105%. The growth in experiment [7] was 91.4%; in experiment [8], 114%; in experiment [9] it was 105%; in experiment [10], 105%.
For `Cc1ccc(S(=O)(=O)NCCCNc2nc(Nc3ccc(N4CCN(C)CC4)cc3)nc3ccsc23)cc1`, the growth in experiment [1] was 92.9%; in experiment [2], 78.8%; in experiment [3], 58.3%; in [4] it was 50.7%; in experiment [5], 124%; in experiment [6] it was 11.7%. The growth in [7] is 14.5%; in experiment [8] it was 56.2%; in [9] it was 18.1%; in experiment [10] it was 9.91% (active).
Regarding `CN(C)c1ccc(/C=N/Nc2nc(N/N=C/c3ccc(N(C)C)cc3)nc(N3CCCCC3)n2)cc1`, the growth was 111% in [1]; 97% in experiment [2]; 50.4% in [3]; 80.3% in experiment [4]; 118% in experiment [5]; 32.4% in [6]. The growth is 89.9% in experiment [7], 115% in experiment [8], 25.8% in [9] and 12.1% in experiment [10].
For `C#C[C@]1(O)CC[C@H]2[C@@H]3CC=C4c5sc(Nc6ncccc6C)nc5CC[C@]4(C)[C@H]3CC[C@@]21C`, the growth in [1] was -11.1% (active); in experiment [2], -10.6% (active); in experiment [3] it was 40.9%; in experiment [4] it was -39.8% (active); in experiment [5], 40.9%; in experiment [6], 18.1%. The growth in [7] was -36.3% (active); in experiment [8], -5.84% (active); in experiment [9], 7.66% (active); in experiment [10], -30.3% (active).
